This note sets out measurements from article PMC5540273 (PLoS ONE, 2017).

The structures appear in SMILES notation.

Common to all, as to conditions: concentration: 1 μM, replicates: in singlicate; n = 1
Test [1] has as its system PRKCD.
Test [2] concerns PRKCE.
For test [3], the system named is PRKCH.
The test system of test [4] is PRKCI.
In test [5] the test system is PRKCQ.
Test [6] deals with PRKD1.
Test [7] deals with PRKD2.
The subject of test [8] is PRKD3.
Test [9] concerns PRKG1.
Test [10] deals with PRKG2.
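Note: KINOMEscan kinase panel screen.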

`O=c1cc(N2CCOCC2)nc2n(Cc3cccc(Cl)c3)ccn12` [GSK2296823]: the “%Inh” value in [1] was 0%; in test [2], 8%; in test [3], 0%; in test [4] it was 22%; in [5], 0%; in test [6], 0%. Moreover, the “%Inh” value is 0% in test [7], 15% in test [8], 0% in test [9] and 0% in [10].

Turning to `c1ccc(-c2ccc3c(-c4ccnc(Nc5ccc6c(c5)OCCO6)n4)cnn3n2)cc1` [GW818941], the “%Inh” value in test [1] is 1%; in test [2] it was 0%; in [3], 9%; in [4] it was 9%; in test [5] it was 37%; in [6], 0%. The “%Inh” value in test [7] is reported as 18%; in test [8] it was 16%; in [9] it was 42%; in [10] it was 0%.

On to `O=C(c1ccc(-c2cc(-c3c[nH]nc3-c3ccccn3)ccn2)cc1)N1CCCC1` [GW792479], for which the “%Inh” value is reported as 12% in [1]; 0% in test [2]; 0% in [3]; 100% in test [4]; 0% in test [5]; 0% in [6]. The “%Inh” value in [7] was 0%; in [8], 0%; in [9], 13%; in [10] it was 0%.

`Fc1ccc(Nc2nccc(-c3c(-c4ccc(Cl)cc4)nn4ncccc34)n2)cc1F` [GW829058]: the “%Inh” value in test [1] is recorded as 0%; in test [2], 18%; in test [3], 0%; in [4], 22%; in test [5] it was 0%; in test [6] it was 0%. For the same compound, the “%Inh” value in test [7] is reported as 0%; in [8], 9%; in [9], 3%; in test [10], 17%.

In the case of `Cl.Cn1ccc(-c2cccc(Nc3ccnc4cc(-c5nccs5)ccc34)c2)n1` [GW525701], the “%Inh” value in test [1] is on record as 0%; in test [2], 10%; in [3], 14%; in test [4], 0%; in [5] it was 0%; in test [6], 0%. In addition, the “%Inh” value was found to be 0% in test [7], 14% in test [8], 22% in [9] and 0% in test [10].

Take `CC(C)(C)c1ccc(-n2cnc3c(N)ncnc32)cc1` [SKF-97263]: the “%Inh” value is listed as 6% in [1]; 13% in test [2]; 29% in test [3]; 1% in [4]; 15% in test [5]; 0% in [6]. The “%Inh” value in [7] was 0%; in [8], 55%; in [9], 11%; in test [10] it was 0%.

As for `COc1ccc(-c2oc3ncnc(N)c3c2-c2ccc(OC)cc2)cc1` [SB-589132], the “%Inh” value worked out at 0% in test [1]; 28% in [2]; 4% in test [3]; 35% in test [4]; 0% in test [5]; 30% in test [6]. In addition, the “%Inh” value in test [7], in test [8], in test [9] and in test [10] was 0% each time.

For `Fc1cccc(COc2ccc(Nc3ncnc4cc[nH]c34)cc2Cl)c1`, the “%Inh” value in test [1] stood at 14%; in test [2], 0%; in test [3], 0%; in test [4], 12%; in test [5] it was 10%; in test [6], 0%. In addition, the “%Inh” value amounted to 25% in [7], 0% in [8], 2% in test [9] and 13% in test [10].

`Clc1ccc(-c2cc(-c3c[nH]nc3-c3ccccn3)ccn2)cc1` [GW681251]: the “%Inh” value was 0% in [1]; 26% in test [2]; 4% in test [3]; 0% in test [4]; 0% in test [5]; 56% in [6]. In addition, the “%Inh” value in test [7] came to 31%; in [8], 25%; in test [9], 0%; in test [10], 10%.

Regarding `COc1cc2ncnc(Nc3ccc(OCc4ccccc4Br)c(Cl)c3)c2cc1OC.Cl` [GI261590], the “%Inh” value in test [1] is 0%; in test [2] it was 8%; in [3], 0%; in test [4], 33%; in test [5] it was 100%; in [6], 4%. Also, the “%Inh” value in [7], in test [8], in [9] and in [10] was 0% each time.

For the compound `CCCc1ccc(S(=O)(=O)NC2CCN(c3ccnc(Nc4ccc(OC)cc4)n3)C2)cc1` (stereo not drawn) [GSK1379737], the “%Inh” value in [1] amounted to 0%; in test [2], 9%; in test [3] it was 0%; in [4] it was 11%; in [5] it was 0%; in test [6] it was 0%. The “%Inh” value in test [7] worked out at 3%; in test [8], 9%; in [9], 0%; in test [10], 0%.

Consider `Cc1cc(N2CCC(NS(=O)(=O)c3ccc(F)cc3)CC2)nc(Nc2cccc(C#N)c2)n1.O=C(O)C(F)(F)F` [GSK1653537], for which the “%Inh” value in test [1] is recorded as 3%; in test [2], 0%; in test [3] it was 27%; in test [4], 12%; in test [5], 19%; in test [6], 35%. Moreover, the “%Inh” value in test [7] is listed as 31%; in test [8] it was 43%; in test [9] it was 3%; in test [10] it was 0%.

Regarding `C[C@@H]1CCN(C(=O)CO)C[C@@H]1N(C)c1ncnc2[nH]ccc12`, the “%Inh” value stood at 22% in test [1]; 54% in test [2]; 0% in test [3]; 0% in test [4]; 0% in [5]; 17% in test [6]. The “%Inh” value came out at 6% in test [7], 7% in test [8], 95.3% in test [9] and 0% in test [10].

Regarding `Nc1nccc2scc(-c3ccc4c(c3)CCN4C(=O)Cc3cc(F)ccc3F)c12` [GSK2587663], the “%Inh” value in test [1] amounted to 0%; in test [2], 0%; in [3], 16%; in test [4], 1%; in test [5], 24%; in [6] it was 0%. Besides, the “%Inh” value in test [7] worked out at 18%; in test [8], 16%; in [9] it was 9%; in [10], 2%.

Turning to `O=C(Nc1ccccc1F)NC1CCN(c2ccnc(Nc3ccc(F)cc3)n2)C1` (stereo not drawn) [GSK1379722], the “%Inh” value in [1] is 0%; in [2], 13%; in test [3], 30%; in test [4], 10%; in test [5] it was 23%; in test [6], 0%. In addition, the “%Inh” value in [7], in [8], in test [9] and in [10] was 0% throughout.

Consider `Cc1cccc(-c2nc(Nc3ccc4[nH]nnc4c3)c3ccccc3n2)n1` [GW867587], for which the “%Inh” value in test [1] was found to be 0%; in test [2], 7%; in test [3] it was 0%; in [4] it was 0%; in test [5] it was 0%; in [6], 94.2%. Further, the “%Inh” value in test [7] was 98.1%; in test [8] it was 66%; in test [9], 0%; in [10], 0%.

`O=C(CCO)NCCn1ccc2ncnc(Nc3ccc(Oc4cccc(C(F)(F)F)c4)c(Cl)c3)c21`: the “%Inh” value in test [1] turned out to be 0%; in test [2] it was 6%; in test [3], 0%; in test [4], 0%; in [5], 0%; in [6], 0%. In addition, the “%Inh” value in [7] is given as 5%; in [8], 0%; in test [9], 13%; in [10], 0%.

In the case of `Cl.Cl.c1ccc(-c2cc3ccncc3cc2OC2CCNCC2)cc1` [GSK1122999], the “%Inh” value is on record as 33% in test [1]; 82% in test [2]; 86% in [3]; 21% in test [4]; 21% in [5]; 15% in test [6]. The “%Inh” value is recorded as 7% in test [7], 0% in [8], 0% in [9] and 0% in [10].

Turning to `FC(F)(F)c1ccc(-c2nn3ncccc3c2-c2ccnc(Nc3cccc(C(F)(F)F)c3)n2)cc1` [GW828205], the “%Inh” value in test [1] is on record as 16%; in test [2] it was 0%; in test [3], 0%; in test [4], 30%; in test [5] it was 0%; in test [6], 7%. The “%Inh” value in test [7] was 6%; in [8], 0%; in test [9] it was 5%; in test [10] it was 16%.

Regarding `CN1CCC(n2cnc(-c3ccc(F)cc3)c2-c2ccnc(NC3CCNCC3)n2)CC1` [SB-229482], the “%Inh” value in test [1] is given as 1%; in [2] it was 27%; in test [3], 0%; in test [4], 0%; in test [5] it was 13%; in test [6], 0%. Moreover, the “%Inh” value stood at 0% in test [7], 0% in test [8], 0% in test [9] and 17% in test [10].

As for `COc1ccc(NC(=O)Nc2ccc(C)c(-c3ccc(C(=O)Nc4ccncc4)cc3)c2)cc1` [GSK1398475], the “%Inh” value in [1] stood at 0%; in [2], 3%; in test [3], 0%; in test [4] it was 0%; in test [5], 0%; in test [6], 0%. In addition, the “%Inh” value in [7] turned out to be 11%; in [8] it was 5%; in [9], 0%; in test [10], 0%.
